# An excerpt weighted towards active compounds, which were near 3% of everything screened.
# PAFAH2 inh: PAFAH2 enzyme inhibitors, primary screen, biochemical, fluorescence polarization, human | Platelet-activating factor acetylhydrolase 2, cytoplasmic (Homo sapiens), Q99487 | recombinant PAFAH2, FP-rhodamine activity probe | inhibition, % at 3.39 µM | actives 0.99% (n = 340,000);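 active = inhibition above the mean over all tested compounds plus 3 SD, cut at about 30% in these data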;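 also: inhibitors block probe labeling of enzyme so polarization drops; 0% = enzyme with DMSO and 100% = wells lacking PAFAH2 protein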
# PP5 primary: PP5 phosphatase inhibitors, primary screen, biochemical, fluorescence; inhibition, % at 6.7 µM; purified PP5c, OMFP substrate fluorescence; Serine/threonine-protein phosphatase 5 (Homo sapiens), P53041; actives 0.18% (n = 320,000);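 active = inhibition above the campaign's mean inhibition across all tested compounds plus 3 SD, cut at about 9.5% in these data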;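 also: 0% = DMSO only and 100% = 100 µM cantharidin control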
# Target sequence (P53041 whole entry, looked up): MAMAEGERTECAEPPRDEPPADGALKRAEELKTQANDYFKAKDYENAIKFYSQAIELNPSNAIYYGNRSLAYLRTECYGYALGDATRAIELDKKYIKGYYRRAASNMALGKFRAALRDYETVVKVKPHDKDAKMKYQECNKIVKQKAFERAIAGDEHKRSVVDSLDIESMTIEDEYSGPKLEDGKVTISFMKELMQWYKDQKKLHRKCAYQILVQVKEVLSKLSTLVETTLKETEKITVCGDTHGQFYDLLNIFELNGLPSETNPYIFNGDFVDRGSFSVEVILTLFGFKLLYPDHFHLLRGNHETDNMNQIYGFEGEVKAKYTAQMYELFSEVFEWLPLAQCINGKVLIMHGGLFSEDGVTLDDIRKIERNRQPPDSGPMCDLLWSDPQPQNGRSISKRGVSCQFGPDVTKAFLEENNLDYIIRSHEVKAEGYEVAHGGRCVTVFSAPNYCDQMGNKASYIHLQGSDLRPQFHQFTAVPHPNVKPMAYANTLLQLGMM
# pPAFAH FP inh: pPAFAH enzyme inhibitors, primary screen, biochemical, fluorescence polarization, human; Platelet-activating factor acetylhydrolase (Homo sapiens), Q13093; recombinant pPAFAH, FP-rhodamine probe fluorescence polarization; inhibition, % at 3.39 µM; actives 1.5% (n = 330,000); AID 463082, 2010;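 active = inhibition above the mean inhibition across the screen plus 3 SD, cut at about 25% in these data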;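 also: inhibitors block binding of the rhodamine activity-based probe so polarization drops; 0% = enzyme with DMSO and 100% = wells lacking pPAFAH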
# PAFAH1B2 inh: PAFAH1B2 enzyme inhibitors, primary screen, biochemical, fluorescence polarization, human; Platelet-activating factor acetylhydrolase IB subunit alpha2 (Homo sapiens), P68402; recombinant PAFAH1B2, FP-rhodamine activity probe; inhibition, % at 3.39 µM; actives 1.2% (n = 340,000); AID 492953, 2010;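 active = inhibition above the mean of all tested compounds plus 3 SD, cut at about 24% in these data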;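 also: 0% = enzyme with DMSO and 100% = wells lacking PAFAH1B2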
# Fh CTSL1 inh: Fasciola hepatica cathepsin L1 inhibitors, primary screen, counter-screen for PFM18AAP inhibitor project, biochemical, QFRET, fluorogenic peptide substrate; recombinant F. hepatica cathepsin L1, Z-Leu-Arg-MCA fluorescence; inhibition, % at 5.96 µM; actives 0.49% (n = 300,000); AID 1906, 2009;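 active = inhibition above the mean of all tested compounds plus 3 SD, set per screening campaign, cut at about 17% in these data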;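 also: 0% = plate median of test compound wells and 100% = 1 µM Z-Phe-Ala-diazomethylketone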
# PAFAH1B3 FP inh: PAFAH1B3 enzyme inhibitors, primary screen, biochemical, fluorescence polarization, human. actives 0.28% (n = 340,000). recombinant PAFAH1B3, FP-rhodamine probe. inhibition, % at 3.39 µM. AID 492972, 2010;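 active = inhibition above the screen-wide average of all tested compounds plus 3 SD, cut at about 25% in these data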;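 also: 0% = enzyme with DMSO only and 100% = wells lacking PAFAH1B3 protein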
# * = called active by the depositor; . = no result given.
SMILES,PAFAH2 inh,PP5 primary,pPAFAH FP inh,PAFAH1B2 inh,Fh CTSL1 inh,PAFAH1B3 FP inh
Cc1ccc(C(C[N+](=O)[O-])c2c(C)[nH]n(-c3ccccc3)c2=O)cc1 (configuration not stated),-7,3,7,5,31*,9
CC(=O)NN1C(=O)/C(=C/c2ccc(C(C)C)cc2)SC1=S,-3,2,12,42*,2,7
Cc1noc(C)c1C(=O)OCC(=O)/C=C1/N(C)c2ccccc2C1(C)C,-4,.,.,0,.,3
CC(C)Cn1c(N)c(C(=O)COC(=O)/C=C/c2ccccc2)c(=O)n(C)c1=O,5,3,0,0,6,-10
CN1CCc2cc3c(c4c2[C@H]1[C@H](O)c1ccccc1-4)OCO3,17,4,19,4,1,10
CCCCOc1ccc(C2OC34CCCCC3C(C#N)(C#N)C2(C#N)C(=N)O4)cc1 (configuration not stated),42*,1,24,39*,-1,57*
O=C(NC(=S)Nc1ccc(Cl)cn1)c1cc([N+](=O)[O-])ccc1N1CCOCC1,-4,3,3,5,-1,11
CCS(=O)(=O)c1ccc(O)c(NC(=O)/C=C/c2ccc(Cl)cc2)c1,66*,1,28*,-4,4,4
Cc1ccc(C)c(NC(=S)NC(C)C(c2cccs2)N2CCOCC2)c1 (configuration not stated),3,3,-7,7,1,-6
COc1ccc(S(=O)(=O)N2CCN(C(=O)CC3CC4CCC3C4)CC2)cc1 (configuration not stated),5,2,5,10,.,-1
Cc1ccc(/C=C(\NC(=O)c2ccccc2)C(=O)OCc2ccccc2)cc1,0,2,4,3,22*,0
O=c1c2oc3nc4c(cc3c2ncn1CCCc1ccccc1)CCCC4,7,1,0,5,-6,5
O=S(=O)(NCc1ccccc1)NCc1ccc(Cl)cc1Cl,9,-5,2,28*,1,4
O=C(NCC1CCCO1)c1ccc(COc2ccc(Cl)cc2)cc1 (configuration not stated),3,1,5,29*,3,-2
CC12CCC(C/C1=N\N=C1\NC(=O)/C(=C\c3cccc(Br)c3)S1)C2(C)C (configuration not stated),10,6,27*,9,3,2
COc1cccc(=O)c2c(C)n(C)c(C)c12,10,-1,13,5,-1,9
C#CCN1C(=O)C(O)(CC(=O)/C=C/C=C/c2ccccc2)c2ccccc21 (configuration not stated),13,-1,4,6,39*,7
CC(C)NC(=O)COC(=O)/C=C/c1ccco1,22,1,5,-1,-2,4
NC(=S)NN=C1CCCCCCCCCC1,7,.,.,28*,.,3
O=C(CSc1nnnn1-c1ccc(F)cc1)Nc1ccccc1F,-3,.,.,1,.,2
O=C(COC(=O)C1CC2C=CC1C2)NCc1ccc(F)cc1 (configuration not stated),22,-1,10,3,4,2
CCCCNC(=O)c1cn(C)c2ccc(S(=O)(=O)N3CC(C)CC(C)C3)cc2c1=O (configuration not stated),5,-1,4,7,-2,0
Cc1cc(NS(=O)(=O)c2ccccc2)ccc1NS(=O)(=O)c1ccccc1,12,.,.,28*,.,5
CC(=O)N=Cc1c(C)c(C#N)c(=O)n(C)c1O,-4,1,3,3,0,2
C/C(=N/NS(=O)(=O)c1ccc(Cl)cc1)c1cccc(NC(=O)c2ccc(Cl)cc2Cl)c1,9,6,25*,-6,-1,12
SMILES,PAFAH2 inh,PP5 primary,pPAFAH FP inh,PAFAH1B2 inh,Fh CTSL1 inh,PAFAH1B3 FP inh
Nc1ccc(Nc2ccccc2)c(Cl)c1,0,0,3,-1,7,1
O=C(Nc1cccc2ccccc12)C1CCN(C(=O)NCc2ccccc2)CC1,9,1,4,4,1,-3
CCn1c(CNC(=O)COc2ccc(C(C)C)cc2)nnc1SCC(=O)Nc1ccccc1C(C)C,2,3,30*,3,3,6
Nc1ccccc1SCCS(=O)(=O)c1ccc(Cl)cc1,8,-2,2,28*,1,6
O=C(CSc1nnc2ccc(-c3ccccn3)nn12)Nc1ccccc1F,2,-2,3,8,0,6
CCNc1ccccc(C(=O)/C=C/c2ccc3c(c2)OCO3)c1=O,30*,2,32*,5,-2,8
CC(C)C(C(=O)Nc1nccs1)c1ccc(Cl)cc1 (configuration not stated),10,3,0,36*,1,8
COc1cc(C(=O)ON=C2C3CC4CC(C3)CC2C4)cc(OC)c1OC,9,-1,3,9,36*,8
O=C(O)CCc1ccc(-c2ccc(F)cc2)n1Cc1ccco1,7,2,12,29*,5,-1
Cc1nnc(NC(=O)c2cc(-c3ccco3)nc3ccccc23)s1,6,-1,27*,3,5,7
COc1ccc(NS(=O)(=O)c2cccc(C(=O)NN=Cc3ccc(OC)c(O)c3)c2)cc1,2,.,32*,13,.,15
NS(=O)(=O)c1ccc(Nc2nc(-c3ccc(O)cc3O)cs2)cc1,11,3,27*,15,1,24
CC1CCCCC1NC(=O)COC(=O)C12CC3CC(CC(Cl)(C3)C1)C2 (configuration not stated),62*,2,7,35*,0,8
O=C(CSc1nnnn1-c1ccc2c(c1)OCCO2)OC1CCCCC1,10,1,5,-1,78*,5
O=c1[nH]c2c(s1)C(c1ccccc1)C1C3CCC(C3)C1S2 (configuration not stated),-1,3,12,41*,-2,9
Cc1ccc(OCCOCCN2CCCCC2)c([N+](=O)[O-])c1,10,-2,0,4,-2,5
CN(C)c1ccc(N=Cc2nc(-c3ccccc3)oc2OC(=O)c2ccccc2)cc1,5,0,-2,4,8,0
Brc1ccc(-c2noc(CCc3ccccc3)n2)o1,-6,1,0,28*,-1,10

# High-throughput results from PubChem.
